One may read the inhibition as the relative decrease from the control value, in per cent.

Test [1] concerns the target T1, Mitogen-activated protein kinase 12 (Homo sapiens) (UniProt P53778).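 Also: values are averaged p38gamma kinase inhibition readings, compounds tested at 1 µM.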
T1 sequence (whole entry): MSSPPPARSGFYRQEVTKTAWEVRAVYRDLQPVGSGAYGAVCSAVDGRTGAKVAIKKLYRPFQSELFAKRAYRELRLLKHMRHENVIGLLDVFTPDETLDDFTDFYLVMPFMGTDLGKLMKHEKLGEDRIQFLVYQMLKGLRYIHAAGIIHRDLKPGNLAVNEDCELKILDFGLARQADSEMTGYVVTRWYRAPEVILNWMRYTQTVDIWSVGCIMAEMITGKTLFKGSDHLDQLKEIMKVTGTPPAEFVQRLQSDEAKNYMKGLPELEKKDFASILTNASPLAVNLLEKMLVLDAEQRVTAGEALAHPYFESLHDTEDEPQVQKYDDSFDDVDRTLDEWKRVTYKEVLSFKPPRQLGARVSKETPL
The following applies: at 1 µM.

Test [2] addresses SRSF protein kinase 1 (Homo sapiens) (UniProt Q96SB4). The following applies: at 0.1 µM.
For test [3] the target is unchanged. The following applies: at 1 µM.
Test [4] deals with Phosphatidylinositol 4,5-bisphosphate 3-kinase catalytic subunit alpha isoform (Homo sapiens) (UniProt P42336). As to conditions: at 0.1 µM.
For test [5] the target is unchanged. The following applies: at 1 µM.
The target of test [6] is T2, Phosphatidylinositol 4,5-bisphosphate 3-kinase catalytic subunit delta isoform (Homo sapiens) (UniProt O00329).
T2 sequence (whole entry): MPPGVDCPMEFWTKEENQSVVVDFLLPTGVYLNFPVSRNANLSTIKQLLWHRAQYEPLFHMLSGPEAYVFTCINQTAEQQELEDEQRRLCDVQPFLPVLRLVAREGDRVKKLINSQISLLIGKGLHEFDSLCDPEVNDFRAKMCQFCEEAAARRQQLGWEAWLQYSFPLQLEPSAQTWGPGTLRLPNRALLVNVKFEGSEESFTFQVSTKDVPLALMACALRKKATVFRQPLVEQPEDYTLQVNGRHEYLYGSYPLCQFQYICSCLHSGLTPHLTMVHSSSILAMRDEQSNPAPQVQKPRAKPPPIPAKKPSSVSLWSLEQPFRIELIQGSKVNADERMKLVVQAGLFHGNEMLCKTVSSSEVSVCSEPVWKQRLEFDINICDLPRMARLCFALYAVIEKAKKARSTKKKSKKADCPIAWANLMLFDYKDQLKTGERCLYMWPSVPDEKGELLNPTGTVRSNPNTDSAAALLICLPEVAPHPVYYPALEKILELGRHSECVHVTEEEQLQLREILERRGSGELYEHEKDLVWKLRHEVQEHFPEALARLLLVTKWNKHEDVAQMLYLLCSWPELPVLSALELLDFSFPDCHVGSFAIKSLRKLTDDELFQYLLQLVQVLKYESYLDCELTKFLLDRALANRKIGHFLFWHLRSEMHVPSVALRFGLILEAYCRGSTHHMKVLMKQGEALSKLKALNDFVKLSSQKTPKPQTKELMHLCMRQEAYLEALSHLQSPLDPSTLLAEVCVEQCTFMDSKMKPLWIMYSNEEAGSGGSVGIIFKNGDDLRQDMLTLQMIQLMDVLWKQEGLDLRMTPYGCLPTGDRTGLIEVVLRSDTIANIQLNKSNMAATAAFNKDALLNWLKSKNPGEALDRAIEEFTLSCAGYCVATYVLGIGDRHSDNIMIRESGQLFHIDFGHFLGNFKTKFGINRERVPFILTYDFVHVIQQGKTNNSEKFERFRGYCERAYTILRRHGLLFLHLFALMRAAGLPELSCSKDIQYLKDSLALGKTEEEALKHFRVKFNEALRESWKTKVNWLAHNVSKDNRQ
As to conditions: at 0.1 µM.

Test [7] has as its target T2, Phosphatidylinositol 4,5-bisphosphate 3-kinase catalytic subunit delta isoform (Homo sapiens). As to conditions: at 1 µM.
Test [8] deals with Phosphatidylinositol 4-kinase beta (Homo sapiens) (UniProt Q9UBF8). The following applies: at 0.1 µM.
Test [9] shares this target. As to conditions: at 1 µM.
In test [10] the target is Sphingosine kinase 1 (Homo sapiens) (UniProt Q9NYA1). The following applies: at 0.1 µM.
Test [11] has the same target. As to conditions: at 1 µM.
Test [12] deals with T3, Sphingosine kinase 2 (Homo sapiens) (UniProt Q9NRA0).
T3 sequence (whole entry): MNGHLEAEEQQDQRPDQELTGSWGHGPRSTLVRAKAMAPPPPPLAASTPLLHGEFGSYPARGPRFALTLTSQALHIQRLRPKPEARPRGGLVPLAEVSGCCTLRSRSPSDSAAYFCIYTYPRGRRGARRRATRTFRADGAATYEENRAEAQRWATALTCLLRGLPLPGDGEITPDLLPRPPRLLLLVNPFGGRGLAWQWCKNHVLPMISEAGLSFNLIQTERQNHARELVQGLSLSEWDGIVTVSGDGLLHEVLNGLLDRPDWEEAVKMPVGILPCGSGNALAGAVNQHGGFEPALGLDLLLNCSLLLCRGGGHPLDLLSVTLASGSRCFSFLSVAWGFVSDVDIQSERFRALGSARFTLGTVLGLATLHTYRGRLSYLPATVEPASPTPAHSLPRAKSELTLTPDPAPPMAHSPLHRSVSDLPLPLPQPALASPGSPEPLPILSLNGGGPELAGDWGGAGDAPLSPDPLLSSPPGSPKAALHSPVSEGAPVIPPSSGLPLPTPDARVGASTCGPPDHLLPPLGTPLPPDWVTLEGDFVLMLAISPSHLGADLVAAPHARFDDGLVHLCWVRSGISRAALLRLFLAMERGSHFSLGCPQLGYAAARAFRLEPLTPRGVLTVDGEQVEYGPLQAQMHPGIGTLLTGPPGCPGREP
As to conditions: at 0.1 µM.

Test [13] concerns the target T3, Sphingosine kinase 2 (Homo sapiens). The following applies: at 1 µM.
Test [14] has as its target Casein kinase II subunit alpha (Homo sapiens) (UniProt P68400). The following applies: at 0.1 µM.
For test [15] the target is unchanged. As to conditions: at 1 µM.
The target of test [16] is T4, Inhibitor of nuclear factor kappa-B kinase subunit alpha (Homo sapiens) (UniProt O15111).
T4 sequence (whole entry): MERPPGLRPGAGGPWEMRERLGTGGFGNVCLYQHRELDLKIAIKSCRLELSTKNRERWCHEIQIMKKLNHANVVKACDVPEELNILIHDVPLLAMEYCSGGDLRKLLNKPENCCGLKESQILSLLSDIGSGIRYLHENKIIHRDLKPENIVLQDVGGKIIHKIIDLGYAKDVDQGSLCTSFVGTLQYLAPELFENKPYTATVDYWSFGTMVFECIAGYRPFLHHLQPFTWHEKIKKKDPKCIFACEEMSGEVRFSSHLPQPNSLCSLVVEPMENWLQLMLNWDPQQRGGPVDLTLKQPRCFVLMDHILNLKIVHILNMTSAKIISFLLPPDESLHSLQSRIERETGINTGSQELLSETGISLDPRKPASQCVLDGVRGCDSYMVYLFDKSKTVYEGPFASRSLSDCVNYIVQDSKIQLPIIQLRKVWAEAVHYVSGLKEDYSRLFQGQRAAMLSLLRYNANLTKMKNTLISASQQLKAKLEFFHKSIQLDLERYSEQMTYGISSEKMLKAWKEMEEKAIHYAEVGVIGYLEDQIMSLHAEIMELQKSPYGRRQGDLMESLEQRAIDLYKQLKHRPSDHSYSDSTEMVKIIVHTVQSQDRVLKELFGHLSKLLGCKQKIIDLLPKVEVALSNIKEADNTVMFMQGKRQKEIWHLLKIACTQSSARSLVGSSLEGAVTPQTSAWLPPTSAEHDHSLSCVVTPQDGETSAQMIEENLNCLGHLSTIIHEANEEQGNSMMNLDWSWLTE
The following applies: at 0.1 µM.

Test [17] concerns the target T4, Inhibitor of nuclear factor kappa-B kinase subunit alpha (Homo sapiens). As to conditions: at 1 µM.
The target in test [18] is T5, Inhibitor of nuclear factor kappa-B kinase subunit beta (Homo sapiens) (UniProt O14920).
T5 sequence (whole entry): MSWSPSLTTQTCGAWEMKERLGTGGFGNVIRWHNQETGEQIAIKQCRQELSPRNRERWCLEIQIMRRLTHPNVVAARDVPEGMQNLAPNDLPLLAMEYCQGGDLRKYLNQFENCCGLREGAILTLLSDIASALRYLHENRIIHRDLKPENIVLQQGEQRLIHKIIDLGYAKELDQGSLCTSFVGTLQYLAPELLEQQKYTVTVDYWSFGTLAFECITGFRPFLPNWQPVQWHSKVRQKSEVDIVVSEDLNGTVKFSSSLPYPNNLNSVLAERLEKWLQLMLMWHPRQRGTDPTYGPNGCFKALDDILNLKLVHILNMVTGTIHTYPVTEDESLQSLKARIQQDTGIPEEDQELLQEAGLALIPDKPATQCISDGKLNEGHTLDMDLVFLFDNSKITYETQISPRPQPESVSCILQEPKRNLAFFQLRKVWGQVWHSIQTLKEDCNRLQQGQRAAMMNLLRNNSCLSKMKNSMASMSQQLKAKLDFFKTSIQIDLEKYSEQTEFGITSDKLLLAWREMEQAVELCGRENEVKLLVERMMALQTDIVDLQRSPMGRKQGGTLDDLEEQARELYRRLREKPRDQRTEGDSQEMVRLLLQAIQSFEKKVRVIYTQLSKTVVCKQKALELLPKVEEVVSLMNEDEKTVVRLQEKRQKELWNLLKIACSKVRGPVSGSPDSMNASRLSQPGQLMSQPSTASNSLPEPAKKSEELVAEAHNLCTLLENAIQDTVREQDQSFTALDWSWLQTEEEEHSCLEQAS
As to conditions: at 0.1 µM.

The target in test [19] is T5, Inhibitor of nuclear factor kappa-B kinase subunit beta (Homo sapiens). As to conditions: at 1 µM.
Test [20] has as its target T6, Inhibitor of nuclear factor kappa-B kinase subunit epsilon (Homo sapiens) (UniProt Q14164).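 Also: mean inhibition of IKKε reported, from the GSK PKIS dataset.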
T6 sequence (whole entry): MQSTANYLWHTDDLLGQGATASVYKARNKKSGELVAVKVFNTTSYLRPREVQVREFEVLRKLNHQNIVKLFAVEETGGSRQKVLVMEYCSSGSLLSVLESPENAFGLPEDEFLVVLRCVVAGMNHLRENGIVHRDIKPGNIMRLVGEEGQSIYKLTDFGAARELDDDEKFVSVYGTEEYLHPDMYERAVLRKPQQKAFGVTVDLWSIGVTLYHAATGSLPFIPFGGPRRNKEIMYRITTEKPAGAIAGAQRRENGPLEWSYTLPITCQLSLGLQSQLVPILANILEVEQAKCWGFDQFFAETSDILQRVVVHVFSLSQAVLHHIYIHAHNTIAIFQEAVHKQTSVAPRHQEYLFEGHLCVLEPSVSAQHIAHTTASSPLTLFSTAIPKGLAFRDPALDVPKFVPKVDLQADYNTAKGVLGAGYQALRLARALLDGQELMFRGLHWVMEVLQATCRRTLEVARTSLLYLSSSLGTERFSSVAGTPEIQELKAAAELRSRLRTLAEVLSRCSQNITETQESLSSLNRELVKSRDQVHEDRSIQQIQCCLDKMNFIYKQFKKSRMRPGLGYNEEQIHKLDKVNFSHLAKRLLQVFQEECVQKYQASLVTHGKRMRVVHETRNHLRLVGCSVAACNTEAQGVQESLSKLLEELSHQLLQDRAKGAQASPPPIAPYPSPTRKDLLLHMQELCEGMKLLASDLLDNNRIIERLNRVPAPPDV
As to conditions: at 0.1 µM.

Casein kinase II subunit alpha (Homo sapiens), sequence (P68400 whole entry, looked up): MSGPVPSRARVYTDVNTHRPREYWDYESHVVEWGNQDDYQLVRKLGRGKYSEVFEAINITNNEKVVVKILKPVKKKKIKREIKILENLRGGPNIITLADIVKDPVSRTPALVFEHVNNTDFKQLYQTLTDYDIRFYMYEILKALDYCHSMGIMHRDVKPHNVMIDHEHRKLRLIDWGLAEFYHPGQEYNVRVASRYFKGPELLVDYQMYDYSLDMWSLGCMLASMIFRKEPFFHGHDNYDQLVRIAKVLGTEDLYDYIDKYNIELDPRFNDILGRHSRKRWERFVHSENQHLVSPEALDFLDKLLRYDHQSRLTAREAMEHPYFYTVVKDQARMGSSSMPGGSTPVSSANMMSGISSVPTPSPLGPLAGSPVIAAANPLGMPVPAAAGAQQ
Sphingosine kinase 1 (Homo sapiens), sequence (Q9NYA1 whole entry): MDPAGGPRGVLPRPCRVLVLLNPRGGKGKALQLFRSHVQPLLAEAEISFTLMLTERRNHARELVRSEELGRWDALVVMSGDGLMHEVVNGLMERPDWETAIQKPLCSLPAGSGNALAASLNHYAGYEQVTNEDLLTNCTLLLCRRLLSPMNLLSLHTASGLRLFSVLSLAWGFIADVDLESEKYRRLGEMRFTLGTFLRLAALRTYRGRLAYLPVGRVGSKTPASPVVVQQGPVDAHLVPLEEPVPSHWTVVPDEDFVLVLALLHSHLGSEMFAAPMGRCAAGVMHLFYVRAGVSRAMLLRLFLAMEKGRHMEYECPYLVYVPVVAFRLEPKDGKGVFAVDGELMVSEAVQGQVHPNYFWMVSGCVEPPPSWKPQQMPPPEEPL
Phosphatidylinositol 4-kinase beta (Homo sapiens), sequence (Q9UBF8 2-816 limits assumed): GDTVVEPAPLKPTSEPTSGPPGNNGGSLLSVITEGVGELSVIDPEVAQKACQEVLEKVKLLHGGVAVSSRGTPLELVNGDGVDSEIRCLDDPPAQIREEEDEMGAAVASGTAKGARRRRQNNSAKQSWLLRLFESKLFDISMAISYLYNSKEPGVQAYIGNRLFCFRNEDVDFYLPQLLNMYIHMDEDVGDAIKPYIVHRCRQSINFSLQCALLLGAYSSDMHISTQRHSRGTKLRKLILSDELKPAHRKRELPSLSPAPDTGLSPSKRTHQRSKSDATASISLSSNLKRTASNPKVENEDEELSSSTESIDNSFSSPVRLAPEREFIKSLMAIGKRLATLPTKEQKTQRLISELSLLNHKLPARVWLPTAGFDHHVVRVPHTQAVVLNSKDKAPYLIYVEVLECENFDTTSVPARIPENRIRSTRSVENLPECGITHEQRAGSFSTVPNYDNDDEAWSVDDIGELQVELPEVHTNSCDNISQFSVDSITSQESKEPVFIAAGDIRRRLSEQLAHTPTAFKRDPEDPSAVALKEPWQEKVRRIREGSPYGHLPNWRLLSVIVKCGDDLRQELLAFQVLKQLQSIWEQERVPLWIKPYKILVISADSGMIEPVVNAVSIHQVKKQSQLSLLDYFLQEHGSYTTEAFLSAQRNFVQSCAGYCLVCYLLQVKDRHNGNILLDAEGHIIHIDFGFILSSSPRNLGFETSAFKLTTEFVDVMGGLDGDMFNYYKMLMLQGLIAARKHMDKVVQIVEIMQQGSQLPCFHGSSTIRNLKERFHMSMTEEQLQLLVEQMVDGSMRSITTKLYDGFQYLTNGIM
SRSF protein kinase 1 (Homo sapiens), sequence (Q96SB4 whole entry): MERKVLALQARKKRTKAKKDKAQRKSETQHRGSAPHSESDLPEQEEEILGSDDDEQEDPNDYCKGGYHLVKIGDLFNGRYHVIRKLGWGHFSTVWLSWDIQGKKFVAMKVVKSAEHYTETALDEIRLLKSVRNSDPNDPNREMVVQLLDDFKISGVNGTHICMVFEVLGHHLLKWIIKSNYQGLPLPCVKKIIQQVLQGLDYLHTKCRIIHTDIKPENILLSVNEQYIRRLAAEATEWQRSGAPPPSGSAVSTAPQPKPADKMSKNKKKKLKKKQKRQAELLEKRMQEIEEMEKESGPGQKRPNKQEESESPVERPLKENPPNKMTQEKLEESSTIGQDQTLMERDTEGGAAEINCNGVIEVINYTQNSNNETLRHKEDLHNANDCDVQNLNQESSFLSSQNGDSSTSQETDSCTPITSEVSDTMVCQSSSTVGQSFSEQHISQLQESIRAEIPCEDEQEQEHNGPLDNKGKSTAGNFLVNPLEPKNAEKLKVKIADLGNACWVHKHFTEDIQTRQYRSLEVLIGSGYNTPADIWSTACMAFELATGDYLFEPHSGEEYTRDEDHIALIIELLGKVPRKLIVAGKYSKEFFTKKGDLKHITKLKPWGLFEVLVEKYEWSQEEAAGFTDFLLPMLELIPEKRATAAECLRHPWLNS
Phosphatidylinositol 4,5-bisphosphate 3-kinase catalytic subunit alpha isoform (Homo sapiens), sequence (P42336 whole entry, canonical isoform): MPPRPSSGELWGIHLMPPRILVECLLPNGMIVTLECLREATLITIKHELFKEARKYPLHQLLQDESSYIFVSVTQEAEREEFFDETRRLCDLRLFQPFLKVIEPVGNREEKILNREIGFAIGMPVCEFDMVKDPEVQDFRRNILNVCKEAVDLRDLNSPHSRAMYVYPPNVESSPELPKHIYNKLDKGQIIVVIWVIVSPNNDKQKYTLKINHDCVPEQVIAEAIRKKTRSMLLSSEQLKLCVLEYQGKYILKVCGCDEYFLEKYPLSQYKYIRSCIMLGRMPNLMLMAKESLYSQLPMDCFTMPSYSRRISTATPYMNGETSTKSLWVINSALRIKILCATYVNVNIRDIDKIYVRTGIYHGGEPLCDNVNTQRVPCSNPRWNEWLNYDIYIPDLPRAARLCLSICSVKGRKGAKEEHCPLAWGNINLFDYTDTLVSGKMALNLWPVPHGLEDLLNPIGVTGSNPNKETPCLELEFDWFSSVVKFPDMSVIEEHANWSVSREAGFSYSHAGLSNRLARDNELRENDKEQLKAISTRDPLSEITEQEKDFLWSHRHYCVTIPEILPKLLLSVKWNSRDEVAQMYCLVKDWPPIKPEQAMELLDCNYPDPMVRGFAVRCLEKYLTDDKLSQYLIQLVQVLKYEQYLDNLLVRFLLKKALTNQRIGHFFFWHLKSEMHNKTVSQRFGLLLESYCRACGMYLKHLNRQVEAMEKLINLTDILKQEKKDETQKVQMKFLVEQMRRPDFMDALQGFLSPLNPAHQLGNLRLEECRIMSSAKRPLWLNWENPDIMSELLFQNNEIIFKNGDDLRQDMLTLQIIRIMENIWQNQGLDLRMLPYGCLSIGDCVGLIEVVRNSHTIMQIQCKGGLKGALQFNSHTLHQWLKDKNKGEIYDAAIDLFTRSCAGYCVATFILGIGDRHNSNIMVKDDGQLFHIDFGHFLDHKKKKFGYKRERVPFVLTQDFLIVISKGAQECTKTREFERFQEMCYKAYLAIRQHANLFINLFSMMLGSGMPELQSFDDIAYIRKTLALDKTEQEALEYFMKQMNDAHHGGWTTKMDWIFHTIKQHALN

In the case of `COc1ccc2ncn(-c3cc(O[C@H](C)c4ccccc4C(F)(F)F)c(C(N)=O)s3)c2c1`, the inhibition in [1] is -0.21%; in [2] it was -0.66%; in [3], -1.2%; in [4], 0.29%; in [5], 4.81%; in [6], 2.14%. For the same molecule, the inhibition was 12.2% in test [7]; -1.47% in test [8]; 1.85% in [9]; -1.01% in test [10]; 2.4% in [11]; -0.06% in test [12]. Further, the inhibition in [13] was -2.97%; in test [14], -0.88%; in [15], 5.02%; in [16], 3.24%; in test [17], -5.63%; in test [18], -5.7%. In addition, the values for the inhibition in test [19] and in [20] were 1.93% and -0.98%, respectively.

For the molecule `N#Cc1ccc2c(-c3ccnc(NC4CC4)n3)c(-c3ccc(F)cc3)nn2c1`, the inhibition in test [1] was 1.13%; in [2], -1.5%; in test [3] it was -2.4%; in [4], 0.7%; in test [5], 0.6%; in [6] it was -0.45%. Also, the inhibition is -0.14% in test [7]; -2.01% in test [8]; -0.71% in test [9]; 3.55% in test [10]; 0.88% in test [11]; -0.39% in [12]. The inhibition in [13] is 0.05%; in test [14], 2.7%; in [15] it was 1.8%; in test [16], 3.97%; in [17], -0.5%; in test [18] it was 2.19%. The inhibition in test [19] was found to be 0.5%; in test [20], 1.8%.

In the case of `Cc1c2ccc(N(C)c3ccnc(Nc4cccc(S(N)(=O)=O)c4)n3)cc2nn1C`, the inhibition is 3.53% in [1]; -1.71% in test [2]; -3.4% in test [3]; 4.71% in test [4]; 14.4% in test [5]; 6.47% in test [6]. Besides, the inhibition was 29.9% in test [7]; 0.59% in [8]; 1.94% in [9]; 1.12% in test [10]; 1.41% in [11]; -0.17% in test [12]. The inhibition in [13] is 0%; in test [14] it was 0.52%; in test [15] it was 0.25%; in test [16] it was 7.99%; in test [17], 3.93%; in test [18], 5.79%. The inhibition in test [19] was found to be 5.44%; in test [20], 4.78%.
